# Source: PubChem BioAssay (NCATS)
# Values without a mark were called inactive. Inconclusive results are not listed. Entries that show only a call come without a potency. The source made the active and inactive calls. The call rests on the fitted dose curve; in most records, active means well fitted curve in the direction sought with a large enough effect; inconclusive means small, poorly fitted or top-dose-only effect, or another doubt; inactive means no such curve, though single readings can be large; an effect the other way counts as inactive or inconclusive.
# Columns and labels:
# [1] = target: Glutathione peroxidase 1 (Homo sapiens) (UniProt P07203); assay: Primary qHTS Assay for Inhibitors of Recombinant Selenoprotein Glutathione Peroxidase 1 (GPX1) (AID 1845191); further: nearly all actives have a fitted effect of over 65% in size
# Method in brief: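 10 nM GPX1 + cpd, 30 min RT; start w/ 1 mM GSH, 0.5 mM cumene hydroperoxide, 0.5 mM NADPH, 100 nM GR, 0.01% BSA; buffer 50 mM Tris-HCl pH 7.5, 2 mM EDTA, 150 mM NaCl; Fl 340/450, 0 & 15 min.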
# [2] = target: Phospholipid hydroperoxide glutathione peroxidase GPX4 (Homo sapiens) (UniProt P36969); assay: Primary qHTS Assay for Inhibitors of Recombinant Selenoprotein Glutathione Peroxidase 4 (GPX4) (AID 1845192); further: nearly all actives have a fitted effect of over 65% in size; on activity change, negative = inhibition: series mostly up to about 50 µM
# Method in brief: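 NADPH consumption, followed by fluorescence at 340/450 nm between 0 and 15 min, reports GPX4 activity via coupled glutathione reductase (100 nM). Enzyme 200 nM was pre-exposed to compound 30 min; 0.5 mM cumene hydroperoxide and 1 mM GSH served as substrates.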
# [3] = tested on: Nanoluciferase (engineered Oplophorus gracilirostris luciferase); assay: Primary Nanoluciferase (NLuc) qHTS assay for identification of artifact compounds. (AID 1845222); further: potency means the concentration at half of the fitted maximal effect;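 on activity, negative = inhibition: NLuc secreted into diluted conditioned medium of S16 cells; series mostly up to about 54 µM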
# Method in brief: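 NLuc from S16 cell medium (1:55) plus test compounds, 15 min, room temperature. Luminescence after Nano-Glo (1:100) addition, 5 min.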
# [4] = Quantitative High-Throughput drug screen in 47 multiple myeloma cell lines against the NCATS MIPE library collection: FR4_PLB cell viability assay (AID 1918924; further: nearly all actives have a fitted effect of over 35% in size; further: potency means the concentration at half of the fitted maximal effect)
# Method in brief: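 Luminescent ATP measurement with CellTiter-Glo gives viability, scaled between DMSO-only wells (100%) and media-only wells (0%). Cells, 500 per well, faced library compounds for 48 hours at 37C.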
# [5] = Quantitative High-Throughput drug screen in 47 multiple myeloma cell lines against the NCATS MIPE library collection: Delta47_JCRB cell viability assay (AID 1918925; further: nearly all actives have a fitted effect of over 45% in size; further: potency means the concentration at half of the fitted maximal effect)
# Method in brief: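 Relative luminescence from CellTiter-Glo served as the viability signal, referenced to DMSO-treated (100%) and cell-free medium (0%) controls. Treatment lasted 48 hours at 37C with 500 cells per well.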
# [6] = Primary redox qHTS assay for identification of artifact compounds. (AID 1845223)
# Method in brief: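 Amplex Red (25 uM) and HRP (250 mU/mL) in HBSS, with compounds for 15 min, then 250 uM DTT for 30 min, room temperature, dark. Fluorescence 525/598 nm read; normalized to DMSO and 10 uM DA3003; Hill fit.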
# [7] = target: Luciferin 4-monooxygenase (Photinus pyralis) (UniProt P08659); assay: Primary firefly luciferase (FLuc) qHTS assay for identification of artifact compounds. (AID 1845220); further: nearly all actives have a fitted effect of over 60% in size; on activity change, negative = inhibition: series mostly up to about 54 µM
# Method in brief: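 FLuc 10 nM; luciferin 10 uM; ATP 10 uM; Tris-acetate pH 7.6, Mg-acetate 10 mM; 15 min RT preincubation; 5 min reaction; luminescence.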
# [8] = Primary fluorescence-based thiol-reactive (MSTI) qHTS assay for identification of artifact compounds. (AID 1845221);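 further: series mostly up to about 54 µM; thiol-reactive compounds lower the probe fluorescence signal; nearly all actives have a fitted effect of over 65% in size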
# Method in brief: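 In PBS pH 7.4 with 2% DMSO, each compound met 4 uM MSTI for one hour at ambient temperature, shielded from light, before fluorescence detection.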
# Glutathione peroxidase 1 (Homo sapiens), sequence (P07203 whole entry, looked up): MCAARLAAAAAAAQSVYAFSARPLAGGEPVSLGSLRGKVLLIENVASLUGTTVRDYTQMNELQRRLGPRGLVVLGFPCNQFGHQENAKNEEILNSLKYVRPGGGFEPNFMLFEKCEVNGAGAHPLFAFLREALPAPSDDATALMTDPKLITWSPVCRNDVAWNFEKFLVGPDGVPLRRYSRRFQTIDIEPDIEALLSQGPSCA
# Phospholipid hydroperoxide glutathione peroxidase GPX4 (Homo sapiens), sequence (P36969 whole entry, looked up): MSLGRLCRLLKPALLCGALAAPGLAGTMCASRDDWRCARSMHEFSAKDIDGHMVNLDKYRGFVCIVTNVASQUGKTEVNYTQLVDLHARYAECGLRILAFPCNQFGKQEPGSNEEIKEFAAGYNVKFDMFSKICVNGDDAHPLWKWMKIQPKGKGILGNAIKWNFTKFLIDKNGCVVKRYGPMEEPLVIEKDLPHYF
compound,measurement,setting,value
O=C(c1ccc(C(=O)N2CCC(N3CCCC3)CC2)c(Nc2ccccc2)c1)N1CCC(N2CCCC2)CC1,Potency,[1],inactive
same,Potency,[2],inactive
same,Potency,[3],inactive
same,Potency,[4],inactive
same,Potency,[5],inactive
c1ccc(CNc2nc(N3CCOc4ccccc43)nc3c2CCCC3)cc1,Potency,[1],inactive
same,Potency,[2],inactive
same,Potency,[3],inactive
same,outcome,[6],inactive
same,Potency,[4],inactive
CN1CCN(c2cccc(Nc3nc4c(-c5ccc(S(C)(=O)=O)cc5)cccn4n3)c2)CC1,Potency,[1],inactive
same,Potency,[2],inactive
same,Potency,[7],inactive
same,Potency,[3],inactive
CCn1c(-c2nonc2N)nc2cncc(CNC3CCNCC3)c21,Potency,[1],inactive
same,Potency,[2],inactive
same,Potency,[8],inactive
same,Potency,[3],inactive
same,outcome,[6],inactive
same,Potency,[4],inactive
CCCCC(C)(C)[C@H](O)C=C[C@H]1[C@H](O)CC(=O)[C@H]1CC=CCCCC(=O)O,Potency,[1],inactive
same,Potency,[2],inactive
same,Potency,[4],inactive
Cc1ccc2c(c1)C(=O)[C@]1(O)CCN(c3ccccc3)C1=N2,Potency,[1],inactive
same,Potency,[2],inactive
same,Potency,[8],inactive
same,Potency,[3],inactive
same,outcome,[6],inactive
same,Potency,[4],inactive
same,Potency,[5],inactive
CCN(CCO)CCCOc1ccc2c(Nc3cc(CC(=O)Nc4cccc(F)c4)[nH]n3)ncnc2c1,Potency,[1],inactive
same,Potency,[2],inactive
same,Potency,[8],inactive
same,Potency,[3],inactive
same,outcome,[6],inactive
same,Potency,[4],inactive
NC(=O)c1noc([C@H](CCCC2CCCCC2)CC(=O)NO)n1,Potency,[1],inactive
same,Potency,[2],inactive
same,Potency,[8],inactive
same,Potency,[3],inactive
same,outcome,[6],inactive
same,Potency,[4],6.62 µM (active)
same,Potency,[5],9.35 µM (active)
C[C@H](c1ccc(F)cc1CCCC(=O)O)N(c1cc(F)ccc1F)S(=O)(=O)c1ccc(Cl)cc1,Potency,[1],inactive
same,Potency,[2],inactive
same,Potency,[8],inactive
same,Potency,[3],inactive
same,outcome,[6],inactive
same,Potency,[5],20.9 µM (active)
Cc1cnc(CNC(=O)c2c(=O)c3ccc(N4CCCN(C)CC4)nc3n3c2sc2ccccc23)cn1,outcome,[1],inactive [at 9.52 µM]
same,"activity change, negative = inhibition",[2],-0.552% [at 9.73 µM]
same,"activity change, negative = thiol reactive",[8],18.4% [at 11.5 µM]
same,"activity, negative = inhibition",[3],4.41% [at 11.6 µM]
same,redox activity (% of DA3003),[6],-5.5% [at 11.5 µM]
same,Potency,[4],12.9 µM (active)
same,Potency,[5],0.457 µM (active)
COc1cc2nccc(Oc3ccc(NC(=O)Nc4cc(C)on4)c(Cl)c3)c2cc1OC,Potency,[1],inactive
same,Potency,[2],inactive
same,Potency,[8],inactive
same,Potency,[3],inactive
same,outcome,[6],inactive
same,Potency,[4],20.9 µM (active)
same,Potency,[5],18.7 µM (active)
CCNC(=O)c1noc(-c2cc(C(C)C)c(O)cc2O)c1-c1ccc(CN2CCOCC2)cc1,Potency,[1],inactive
same,Potency,[2],inactive
same,Potency,[8],inactive
same,Potency,[3],inactive
same,outcome,[6],inactive
same,Potency,[5],0.0662 µM (active)
COc1ccc(Cn2ccc3ccc(C(=O)NO)cc32)cc1,Potency,[1],inactive
same,Potency,[2],inactive
same,Potency,[7],inactive
same,Potency,[3],inactive
same,outcome,[6],inactive
same,Potency,[4],inactive
Cc1cc(C(C)Nc2ccccc2)c2nc(N3CCOCC3)cc(=O)n2c1 (centres undefined),Potency,[1],inactive
same,Potency,[2],inactive
same,Potency,[8],inactive
same,Potency,[3],inactive
same,outcome,[6],inactive
same,Potency,[5],9.35 µM (active)
CCCCn1c(=O)n(Cc2ccccc2F)c(=O)c2[nH]c(Cc3ccc(NC(C)=O)cc3)nc21,Potency,[1],inactive
same,Potency,[2],inactive
same,Potency,[8],inactive
same,Potency,[3],13.5 µM (active)
same,outcome,[6],inactive
same,Potency,[5],inactive
CSc1cccc(Nc2ncc3cc(-c4c(Cl)cccc4Cl)c(=O)n(C)c3n2)c1,Potency,[1],inactive
same,Potency,[2],inactive
same,Potency,[4],0.372 µM (active)
Cc1nc(C(=O)NCC(=O)O)c(O)c2ccc(Oc3ccccc3)cc12,Potency,[1],inactive
same,Potency,[2],inactive
same,Potency,[3],inactive
same,outcome,[6],inactive
same,Potency,[5],inactive
COc1nc(C)cnc1NS(=O)(=O)c1cccnc1-c1ccc(-c2nnco2)cc1,Potency,[1],inactive
same,Potency,[2],inactive
same,Potency,[3],inactive
same,outcome,[6],inactive
same,Potency,[4],inactive
COc1ccc(-c2ccc3ncc4c(c3c2)n(-c2ccc(N3CCNCC3)c(C(F)(F)F)c2)c(=O)n4C)cn1,Potency,[1],inactive
same,Potency,[2],inactive
same,Potency,[8],inactive
same,Potency,[3],inactive
COc1ccc(CCC(=O)Nc2nc3ccc(Cl)cc3s2)cc1OC,Potency,[1],inactive
same,Potency,[2],inactive
same,Potency,[8],inactive
same,Potency,[3],inactive
same,outcome,[6],inactive
same,Potency,[4],inactive
CN1C(=O)C(Cc2c[nH]c3ccccc23)NC1=S (centres undefined),Potency,[1],inactive
same,Potency,[2],inactive
same,Potency,[7],inactive
same,Potency,[3],inactive
same,outcome,[6],inactive
same,Potency,[4],inactive
same,Potency,[5],inactive
CCN1CCN(c2ccc(Nc3cc(N(C)C(=O)Nc4c(Cl)c(OC)cc(OC)c4Cl)ncn3)cc2)CC1,Potency,[1],inactive
same,Potency,[2],inactive
same,Potency,[3],inactive
same,outcome,[6],inactive
same,Potency,[4],18.7 µM (active)
same,Potency,[5],0.0093 µM (active)
CS(=O)(=O)c1ccc(C2=C(c3ccccc3)C(=O)OC2)cc1,Potency,[1],inactive
same,Potency,[2],inactive
same,Potency,[7],inactive
same,Potency,[8],inactive
same,outcome,[6],inactive
same,Potency,[4],inactive
CCC(C)SSc1ncc[nH]1 (centres undefined),Potency,[1],inactive
same,Potency,[2],inactive
same,Potency,[4],16.6 µM (active)
same,Potency,[5],10.5 µM (active)
CCCCCCCCCCCCCC(=O)N[C@H](CO)[C@H](O)c1ccc([N+](=O)[O-])cc1,Potency,[1],inactive
same,Potency,[2],inactive
same,Potency,[5],18.7 µM (active)
C[C@H]1COC2=C1C(=O)C(=O)c1c2ccc2c1CCCC2(C)C,Potency,[1],inactive
same,Potency,[5],14.8 µM (active)
O=[N+]([O-])c1ccc(Nc2ccccc2-c2ccccc2)c2nonc12,Potency,[2],inactive
